Gli-Sufu antag = blocks Gli-Sufu signaling in a luciferase reporter. Sufu-KO-LIGHT fibroblasts, Gli luciferase reporter luminescence. inhibition, % at 5 µM. actives 0.74% (n = 340,000). AID 588413;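 active = inhibition above about 55%, limit read from the data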;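 also: 0% = DMSO-treated cells and 100% = wells with medium but no cells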
NCOA1 inh = inhibits human SRC1 coactivator | Q15788 | actives 0.12% (n = 360,000) | HEK293 GAL4-SRC1 luciferase reporter, luminescence | inhibition, % at 3.6 µM | AID 588354;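 active = inhibition above the campaign mean plus 3 SD, with each screening campaign given its own cutoff, cut at about 60% in these data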;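 also: 0% = DMSO treated cells and 100% = gossypol at 36 µM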
NR2F2 inh = NR2F2 (human) inhibition, primary screen; HEK293T NGFI-A luciferase reporter, luminescence; P24468; inhibition, % at 8.6 µM; AID 686940; actives 0.7% (n = 370,000);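 active = inhibition above a per-plate cutoff, mean inhibition of test wells between control levels plus 3 SD, cut at about 38% in these data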;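 also: cells cotransfected with COUP-TFII expression vector driving the NGFI-A reporter; 0% = median of COUP-TF2 test wells and 100% = reporter-only cells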
NR5A2 inv ag = inverse agonists of human LRH-1 (NR5A2); HEK293T StAR-luciferase reporter, LRH-1 transfected, 24 h; inhibition, % at 3.6 µM; actives 0.13% (n = 360,000);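 active = inhibition above the mean inhibition of all tested compounds plus 3 SD, cut at about 73% in these data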;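 also: 0% = DMSO wells and 100% = reporter-only cells lacking LRH-1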
NCOA2 inhibitor = human SRC2 (NCOA2) inhibition; Q15596; HEK293 GAL4-SRC2 luciferase reporter, luminescence; inhibition, % at 9 µM; actives 0.17% (n = 370,000);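 active = inhibition above the mean inhibition of all tested compounds plus 3 SD, set per campaign, cut at about 52% in these data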;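 also: 0% = DMSO treated cells and 100% = cells given Gossypol at 36 µM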
NCOA3 inh = inhibits human SRC3 coactivator. inhibition, % at 3.6 µM. actives 0.17% (n = 360,000). HEK293 GAL4-SRC3 luciferase reporter, luminescence. Q9Y6Q9;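 active = inhibition above a per-campaign cutoff, the mean of all compounds plus 3 SD, cut at about 60% in these data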;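 also: 0% = DMSO-treated cells and 100% = gossypol-treated cells at 36 µM; higher means less SRC3-driven luciferase light from the GAL4 reporter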
Gal4-VP16 ctr = inhibits VP16 reporter, flagging COUP-TFII antagonist hits | shares compounds with NR2F2 inh | HEK293 Gal4-VP16 luciferase reporter, luminescence | inhibition, % at 8.5 µM | actives 25% (n = 2,500) | AID 687007; in the data active = inhibition above about 13%
NR2F2 inh conf = confirmation of human COUP-TFII (NR2F2) inhibitors | inhibition, % at 8.5 µM | shares compounds with NR2F2 inh | HEK293 NGFI-A luciferase reporter, luminescence | actives 45% (n = 2,500);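 active = mean inhibition over three repeats above a set limit taken from the earlier primary screen, cut at about 38% in these data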;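 also: 100% = cells given the luciferase reporter alone without the COUP-TF2 vector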
* hit, by the source's call; · = no result shown. A selection: hits, their analogues and other compounds. The true share with any hit is near 1.3%.

SMILES	Gli-Sufu antag	NCOA1 inh	NR2F2 inh	NR5A2 inv ag	NCOA2 inhibitor	NCOA3 inh	Gal4-VP16 ctr	NR2F2 inh conf
N#C/C(=C(/O)c1ccc(Br)s1)c1nc2ccccc2[nH]1	23	-15	-8	-6	-7	-31	·	·
COc1ccc(NS(=O)(=O)c2ccc(N3CCCCC3)c(NC(=O)C(C)NC(N)=O)c2)cc1 (stereo unspecified)	9	4	8	-14	-37	0	·	·
CC(=O)N1CCCc2cc(S(=O)(=O)N3CCCC(C(=O)N4CCN(c5ccccc5)CC4)C3)ccc21 (stereo unspecified)	46	-3	41*	20	13	15	10	29
C=C1C[C@@H]2C[C@@H]2CN(S(=O)(=O)c2ccc(C)cc2)[C@@H]1COCc1ccccc1	·	·	40*	19	-16	·	-8	6
CCOc1ccc(OCC)c(NC(=O)C2CCCN2S(=O)(=O)c2cccc3cccnc23)c1 (stereo unspecified)	-3	12	40*	7	-38	24	1	12
N#Cc1cccc(C(=O)N2CCC(Oc3cccnc3)CC2)c1	·	·	-8	·	2	·	·	·
CN1C(=O)C[C@@](C#N)(C(=O)N2CCCC2)[C@H]1c1ccccc1	·	·	-2	·	16	·	·	·
Cc1ccccc1CN1CCCCC(NC(=O)c2ccc(COc3ccccc3)cc2)C1=O (stereo unspecified)	·	·	68*	·	25	·	1	49*
O=C(O)CCCCCCCCc1cn(Cc2ccc(C(=O)c3ccccc3)cc2)nn1	-11	-4	-1	-3	-11	3	·	·
Cc1ccc(NC(=O)C(=O)NCC2CCCO2)cc1C (stereo unspecified)	-34	-93	-39	-85	-24	-63	·	·
CN(Cc1ccccc1)C(=O)c1ccc(NC(=O)Cc2ccc(NC(=O)C3CCN(C(=O)CCc4ccccc4)CC3)cc2)cc1	16	8	7	14	5	14	·	·
Cc1cc(C(=O)Nc2ccc(F)cc2)n(-c2ccccc2)n1	·	·	-13	·	7	·	·	·
CC(C)(C)NC(=O)CSc1nc2ccc(NC(=O)CSc3nnnn3Cc3ccccc3)cc2s1	40	33	67*	38	11	38	2	51*
Nc1nc2cc3c(cc2cc1C(=O)NCCc1c[nH]c2ccccc12)OCO3	·	·	66*	·	14	·	-2	52*
Cc1ccc(C(=O)N/N=C\c2ccc([N+](=O)[O-])s2)cn1	33	6	40*	38	27	19	31*	20
COC(=O)C1=C(C)N(Cc2ccccc2C(F)(F)F)C(=NCc2cc(OC)c(OC)c(OC)c2)NC1c1ccc(Cl)cc1 (stereo unspecified)	·	·	41*	·	0	·	-10	-1
Cc1ccc(S(=O)(=O)n2ccc3c(OCCOCCNCc4ccc(F)cc4)cccc32)cc1	12	4	43*	9	6	-12	0	8
CNC(=O)C12CC3CC(CC(Cl)(C3)C1)C2	0	-3	10	-6	-19	-2	·	·
CSc1ccccc1OCc1cc(C(=O)N2CCC(c3ccncc3)CC2)no1	·	5	58*	31	16	4	-3	51*
COC(=O)C1CN(Cc2ccc(F)cc2)CCS(=O)(=O)N1Cc1cn(Cc2ccc(C)cc2)nn1 (stereo unspecified)	·	·	7	·	-5	·	·	·
O=[N+]([O-])c1ccc(CN2CCN(c3ccc([N+](=O)[O-])cc3)CC2)cc1	20	5	40*	21	13	11	4	20
Cc1ccc(NC(=O)C2CCN(S(=O)(=O)c3ccc4c(c3)NC(=O)C(C)S4)CC2)cc1C (stereo unspecified)	14	6	22	-11	26	21	·	·
Clc1ccc2nc(CNc3nc(N4CCOCC4)nc4c3ncn4-c3ccsc3)[nH]c2c1	·	·	70*	·	·	·	19*	45*
COc1ccc2nc(NC(=O)C3CCN(S(=O)(=O)c4cccc5nsnc45)CC3)sc2c1	19	-1	78*	14	49	18	5	51*
O=[N+]([O-])c1ccc(C[n+]2cccc3c4ccccc4ccc32)cc1	22	28	58*	33	9	29	-1	30
SMILES	Gli-Sufu antag	NCOA1 inh	NR2F2 inh	NR5A2 inv ag	NCOA2 inhibitor	NCOA3 inh	Gal4-VP16 ctr	NR2F2 inh conf
COc1ccc(-n2cc(-c3ccc(C)cc3)[n+]3c2SCC3)cc1	·	47	66*	65	19	47	10	64*
Cc1nc(SCC(=O)N2CCCCCC2)c2c(=O)n(C)c(=O)n(CC(C)C)c2n1	16	16	42*	16	18	15	0	23
CCOC(=O)[C@@]12CN(C(=O)OC(C)(C)C)CC=C1N(Cc1ccc(OC)cc1)C(=O)[C@H]2CC(=O)NCc1ccccc1	·	·	-12	·	11	·	·	·
CCC[C@H]1[C@@H](OC(=O)NCCc2ccccc2)CC[C@@]23CCCN2C(=O)CCC[C@@H]13	·	·	17	·	·	·	·	·
COc1ccc(C(=O)OCCN2CCN(C3CN(Cc4cn(Cc5ccccc5Cl)nn4)S(=O)(=O)C3)CC2)cc1OC (stereo unspecified)	·	·	35	·	-1	·	·	·
O=C(Nc1cccc2ncccc12)c1ccc(OCc2ccccc2)cc1	28	-5	43*	-1	3	11	-9	16
COC(=O)C1=C(C)N(Cc2ccccc2C(F)(F)F)C(=NCc2cc(OC)c(OC)c(OC)c2)NC1c1ccccc1C(F)(F)F (stereo unspecified)	·	·	4	·	-5	·	·	·
COc1ccccc1C(=O)N/C(=C\c1ccc(Br)cc1)C(=O)NCCC(=O)O	-5	3	10	0	11	0	·	·
COc1cccc(/C=C2/Sc3ccc(C(=O)NC4CC4)cc3NC2=O)c1	·	·	23	·	-2	·	·	·
Cc1cc(O)c(C(=O)/C=C/c2cccc([N+](=O)[O-])c2)c(=O)o1	6	-6	-5	19	-37	5	·	·
CC(C)CN(CC(C)C)C(=O)c1cn(C(C)c2ccccc2)nn1 (stereo unspecified)	·	·	3	·	7	·	·	·
S=C(Nc1ccc(Nc2ccccc2)cc1)Nc1ccccn1	35	-21	39*	8	-24	18	-30	16
COc1ccc(C2=Nn3c(nnc3C3CCCCC3)SC2)cc1	·	·	2	·	8	·	·	·
CCCCn1c2c(c(=N)c3ccccc31)CCC2	32	-65	-8	-19	-11	21	·	·
CC(=NNc1ccc2ccccc2n1)c1ccccn1	·	·	59*	·	38	·	34*	74*
CCCC(=O)N1CCC[C@]2(CC[C@H](CCC(=O)OCC)O2)C1	·	·	-12	·	-9	·	·	·
CCCCC1CCC(C(=O)OCC(=O)N(CCOC)c2c(N)n(Cc3ccccc3)c(=O)[nH]c2=O)CC1 (stereo unspecified)	-2	-15	-10	4	-11	13	·	·

Compound activity: PubChem, several laboratories
